# Source: PubChem BioAssay
# JMJD2A Tudor inh: qHTS Assay for Inhibitors of JMJD2A-Tudor Domain; 4.4% of 390,000 active; AlphaScreen JMJD2A-Tudor / H3K4me3 peptide binding; Lysine-specific demethylase 4A (Homo sapiens), O75164; Potency, µM (titrated, usually from 114 µM), inactives show top-dose activity change, negative = inhibition, hits mostly inhibitors; further: on the % scale 0 is the no-effect control and ±100 the full control effect; nearly all actives have a fitted effect of over 50% in size
# G9a inh: qHTS Assay for Inhibitors of Histone Lysine Methyltransferase G9a; G9a H3K9 monomethylation, AlphaScreen, 2 h; Potency, µM (titrated, usually from 102 µM), inactives show at the highest dose activity, negative = inhibition, hits mostly inhibitors; 8.8% of 350,000 active; AID 504332, 2011; further: on the % scale 0 is the no-effect control and ±100 the full control effect; nearly all actives have a fitted effect of over 75% in size
#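 G9a (20 nM) preincubated 15 min RT with compounds, then 500 nM biotinylated H3K9 peptide and 20 uM SAM added; 2 h RT reaction. Monomethyl-H3K9 product detected by AlphaScreen with anti-H3K9me1 antibody, streptavidin donor and anti-rabbit IgG acceptor beads.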
# BAZ2B inh: qHTS Assay for Inhibitors of BAZ2B. Bromodomain adjacent to zinc finger domain protein 2B (Homo sapiens), Q9UIF8. AlphaScreen BAZ2B-H3K14Ac peptide displacement. Potency, µM (doses to about 114 µM), for inactives: at the top dose activity change, negative = inhibition, usual class: inhibitors. 4.4% of 360,000 active. AID 504333, 2011; further: on the % scale 0 is the no-effect control and ±100 the full control effect; nearly all actives have a fitted effect of over 60% in size
#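 AlphaScreen displacement: compounds (up to 110uM) incubated 30 min at room temperature with a preformed 50 nM BAZ2B/50 nM biotinylated H3K14Ac peptide complex in PBS pH 7.4 with Tween-20. Donor and acceptor beads at 10 ug/mL final added, 20 min light-protected before reading.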
# HP1b chromo inh: HTS for Inhibitors of HP1-beta Chromodomain Interactions with Methylated Histone Tails; Chromobox protein homolog 1 (Homo sapiens), P83916; AlphaScreen HP1-beta / biotin-H3K9me3 peptide binding; Potency, µM (highest dose often 114 µM), for inactives: at the top dose activity change, negative = inhibition, actives largely listed as inhibitors; 0.56% of 390,000 active; AID 540317, 2011; further: nearly all actives have a fitted effect of over 70% in size
#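 HP1-beta protein (50 nM final) preincubated 30 min at room temperature with biotinylated H3(1-18)K9me3 peptide (50 nM) in PBS pH 7.4, 0.01% Tween-20, then compound added for 30 min. AlphaScreen streptavidin donor/nickel chelate acceptor beads (10 ug/mL final), 30 min dark, luminescence read.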
# GLS inh: qHTS for Inhibitors of Glutaminase (GLS). GLS enzymatic activity, qHTS titration. Potency, µM (top dose mostly 45.5 µM), for the others: at the highest dose activity change, negative = inhibition, hits mostly inhibitors. 0.21% of 410,000 active. AID 624170, 2012; further: on the % scale 0 is the no-effect control and ±100 the full control effect
#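 Glutamate formation by hKGA was monitored fluorometrically using coupled glutamate oxidase, HRP and Amplex Red. Substrate was added as 1 mM L-glutamine solution; incubation was 30 min at RT after an initial read.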
# * hit, by the source's call; ? = inconclusive; / = no result given; [ ] = dose if it differs, or a comment. The list is not random: actives were taken first. Their share in the collection is about 10%. The call rests on the fitted dose curve; in most records, active means well fitted curve in the direction sought with a large enough effect; inconclusive means small, poorly fitted or top-dose-only effect, or another doubt; inactive means no such curve, though single readings can be large; an effect the other way counts as inactive or inconclusive. Potency means the concentration at half of the fitted maximal effect.
SMILES,JMJD2A Tudor inh,G9a inh,BAZ2B inh,HP1b chromo inh,GLS inh
COc1ccc(C2C(C(C)=O)=C(C)Nc3ncnn32)cc1[N+](=O)[O-] (centres undefined),89µM*,12%,-4%,55%,2%
COc1ccc(NS(=O)(=O)c2ccc(/C=C/C(=O)O)cc2)cc1S(=O)(=O)N1CCOCC1,11%,?,-10%,34%,0%
COc1ccc(C2CC(=O)N3CN(Cc4ccco4)CSC3=C2C#N)cc1 (centres undefined),7.1µM*,0.89µM*,?,?,?
Cc1[nH]c(-c2ccc(F)cc2)cc1C(=O)N1CCN(c2ccccc2F)CC1,?,71µM*,?,?,-31%
COc1ccc(C(=O)/C=C/c2ccc(N3CCCCC3)c([N+](=O)[O-])c2)c(OC)c1,10µM*,8.9µM*,8.9µM*,16µM*,-2%
COc1ccccc1OCC(=O)N1CCN(C(=O)COc2ccccc2OC)CC1,-20%,40µM*,-14%,28%,3%
Cc1ccccc1NC1=C/C(=N\S(=O)(=O)c2cccs2)c2ccccc2C1=O,6.3µM*,3.2µM*,10µM*,?,-1%
CCOc1cccc2sc(N(CCN(C)C)C(=O)c3ccc(Br)s3)nc12,-6%,10%[59 µM],-2%,39%,-2%
Cc1cc(/C([O-])=C(/C(=S)Nc2ccc(F)cc2)[n+]2ccccc2)c(C)n1-c1ccc(F)cc1,50µM*,?,45µM*,/,1%
CN1C(C(=O)Nc2ccccn2)=C(O)c2sccc2S1(=O)=O,50µM*,?,50µM*,10%,30%
Cc1cccc(C(=O)NNC2=C(C(=O)C(F)(F)F)CCC2)c1O,79µM*,?,18µM*,-22%,11%
C=CCn1c(-c2csc3c2CCC(C)C3)n[nH]c1=S (centres undefined),?,1.4µM*,-35%,6%,11%
CCc1ccc2occ(CC(=O)Nc3ccc(OC)c(Cl)c3)c2c1,3%,-4%[59 µM],-10%,45%,7%
COc1ccc(OC)c(NC(=O)CSc2nc3nc(C)cc(C)n3n2)c1,-4%,30%[12.7 µM],10%,39%,-2%
Cc1ccc(C2C(C#N)=C(N)SC(N)=C2C#N)o1,/,1.6µM*,/,/,/
Cc1cccc(C)c1NC(=O)Cn1c(=O)n(Cc2ccc(C(=O)NCc3ccco3)cc2)c(=O)c2sccc21,-14%,?,?,31%,-1%
COc1ccc2ccccc2c1CN1CCN(C(=O)c2ccco2)CC1,-33%,-11%,?,1%,-12%
COc1cccc(N2CCN(C(=O)c3cc(-c4ccc(F)cc4)[nH]c3C)CC2)c1,?,?,-36%,?,-4%
CC(NS(C)(=O)=O)C(c1cccs1)N1CCN(c2ccccc2)CC1 (centres undefined),-12%,20%[59 µM],-6%,16%,14%
CCc1nnc(NC(=O)c2ccc(S(=O)(=O)N(CC)Cc3ccccc3)cc2)o1,-18%[11.4 µM],-38%,50µM*,-16%,?
O=C(O)c1ccccc1SC1CC(=O)N(c2cccc3ccccc23)C1=O (centres undefined),22µM*,/,?,?,-1%
CCCCn1c(N)c(N(CCOC)C(=O)c2cccc(-n3cnnn3)c2)c(=O)[nH]c1=O,-4%,?,-6%,28%,3%
CC(C)CNC(=S)N1CCC(c2nc(-c3ccc(F)cc3)no2)CC1,2%,9%,-12%,41%,-14%
O=[N+]([O-])c1ccccc1/C=C/C=N/N1CCCCC1,18µM*,40µM*,20µM*,50µM*,4%
Cc1ccc(C(=O)N2CCN(Cc3ccccc3)CC2)o1,-17%,23%,-12%,4%,-13%
COc1ccc(N2CCN(CCCNC(=O)CCC(=O)N3CCOc4ccc(Cl)cc43)CC2)cc1,?,/,32µM*,-17%,39%
